# ClpP mod – qHTS Assay for Activators of ClpP; ATP-dependent Clp protease proteolytic subunit (Bacillus subtilis (strain 168)), P80244; purified B. subtilis ClpP, FRET peptide cleavage, 20 min; Potency, µM (titrated, usually from 57.5 µM), inactives show at the highest dose activity change, negative = active; hit rate 1.9% among 340,000; AID 651965, 2013; active = well fitted falling curve with a large enough effect; inconclusive = small, poorly fitted or top-dose-only effect; inactive = no such curve, though single readings can be large or run the other way; also: potency is read from the fitted curve at half-maximal effect; the source files actives as falling curves though it sought activators and does not explain the sign; nearly all actives have a fitted effect of over 65% in size
#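 Buffer: 100 mM Tris/HCl pH8, 100 mM KCl, 0.05% low protease BSA, 2.5% glycerol, 0.01% Tween-20. ClpP 10 microg/mL final; 20 min RT; delta FRET normalized to ADEP and DMSO controls.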
# Menin MLL FP TR – menin-MLL binding inhibition, Texas Red mutant peptide; Menin + Texas Red MLL mutant peptide, fluorescence polarization; O00255; hit rate 0.23% among 270,000; Potency, µM (doses to about 61.6 µM), without a hit: top-dose FP activity change, negative = inhibition, hits mostly inhibitors; active = well fitted inhibition curve with a large enough effect in the polarisation, with a control signal flat, not every such curve was filed as active; inconclusive = small, poorly fitted or top-dose-only effect, or effect the other way, or a change in a side signal; inactive = no such curve, though single readings can be large or run the other way; the % refers to the polarisation; also: potency is read from the fitted curve at half-maximal effect; % of control where 0% means no effect
# Target sequence (O00255 whole entry, looked up): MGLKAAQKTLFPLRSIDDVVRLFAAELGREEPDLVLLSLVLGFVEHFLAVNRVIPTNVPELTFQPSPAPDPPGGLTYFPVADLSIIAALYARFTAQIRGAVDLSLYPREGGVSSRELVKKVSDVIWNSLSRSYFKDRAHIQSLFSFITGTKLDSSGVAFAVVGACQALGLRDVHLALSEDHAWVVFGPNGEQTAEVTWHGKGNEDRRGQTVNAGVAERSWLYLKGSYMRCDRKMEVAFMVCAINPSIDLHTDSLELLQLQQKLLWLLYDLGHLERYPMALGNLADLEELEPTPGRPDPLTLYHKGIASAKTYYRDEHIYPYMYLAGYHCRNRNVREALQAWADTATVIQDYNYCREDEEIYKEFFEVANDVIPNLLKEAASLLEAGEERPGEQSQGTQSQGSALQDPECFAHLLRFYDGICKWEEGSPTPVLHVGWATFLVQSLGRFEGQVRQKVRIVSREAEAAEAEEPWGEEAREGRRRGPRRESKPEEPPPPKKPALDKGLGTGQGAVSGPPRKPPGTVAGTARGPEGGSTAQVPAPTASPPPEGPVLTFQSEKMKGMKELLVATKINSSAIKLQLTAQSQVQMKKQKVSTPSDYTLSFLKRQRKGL
# Menin-MLL FL inh – displaces fluorescein MLL peptide from human menin. Fluorescence polarization, fluorescein-MLL peptide displacement from menin. FP activity change, % at 61.4 µM. 290,000 tested, under 10 active; active = well fitted curve in the direction sought with a large enough effect in the polarisation, not every such curve was filed as active; inconclusive = small, poorly fitted or top-dose-only effect, or effect the other way, or a change in a side signal; inactive = no such curve, though single readings can be large or run the other way; the % refers to the polarisation; also: % of control where 0% means no effect
# p53 reactivation – re-activators of mutant p53; hit rate 0.063% among 320,000; Potency, µM (highest dose often 92.2 µM), without a hit: top-dose activity change, positive = activation, hits mostly activators; H1299 p53-A138V BP100-luciferase reporter, luminescence, 24 h; also: potency is read from the fitted curve at half-maximal effect; % of control where 0% means no effect; nearly all actives have a fitted effect of over 45% in size
#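 p53-null H1299 cells stably carrying temperature-sensitive p53-A138V and a BP100-luciferase reporter were pinned with compounds (4-point, 1:5 series) and held 24 hrs at 37 deg C. Luminescence was read 10 min after detection reagent.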
# CXXC DNA block – inhibitors of human MLL CXXC domain-DNA interaction; Potency, µM (series often up to 115 µM), without a hit: top-dose activity change, negative = inhibition, usual class: inhibitors; AID 2662; hit rate 0.037% among 290,000; MLL-CXXC / FITC-HOXA9 DNA fluorescence polarization; Q03164; active = well fitted inhibition curve with a large enough effect in the polarisation, with a control signal flat, not every such curve was filed as active; inconclusive = small, poorly fitted or top-dose-only effect, or effect the other way, or a change in a side signal; inactive = no such curve, though single readings can be large or run the other way; the % refers to the polarisation; also: potency is read from the fitted curve at half-maximal effect
#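 Steps: dispense CXXC domain solution (7 uM) → pin compounds or unlabeled HOX-A9 DNA control → 5 min ambient → add FLSN-HOX-A9 solution (50 nM) → spin → 30 min ambient → fluorescence polarization. Tris pH 7.5/NaCl/DTT/BSA buffer.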
# MLL CXXC Fl – MLL CXXC-DNA interaction inhibition, fluorescein FP; shares compounds with CXXC DNA block; MLL CXXC-DNA binding, fluorescein FP; hit rate 70% among 200; Potency, µM (titrated, usually from 345 µM), without a hit: at the top dose activity change, negative = inhibition, most hits filed as inhibitors; also: potency is read from the fitted curve at half-maximal effect; nearly all actives have a fitted effect of over 80% in size
# MLL CXXC FP-TR – MLL CXXC-DNA interaction inhibition, Texas Red FP. shares compounds with CXXC DNA block. MLL CXXC-DNA binding, Texas Red fluorescence polarization. Potency, µM (titrated, usually from 345 µM), for inactives: at the top dose activity change, negative = inhibition, actives largely listed as inhibitors. hit rate 40% among 200; also: potency is read from the fitted curve at half-maximal effect; % is scaled to controls: 0 for no effect and ±100 for the full control effect; nearly all actives have a fitted effect of over 75% in size
# MLL CXXC HTRF – inhibitors of human MLL CXXC domain-DNA interaction, HTRF format | Potency, µM (titrated, usually from 172 µM), without a hit: at the top dose activity change, negative = inhibition, hits mostly inhibitors | hit rate 30% among 210 | shares compounds with CXXC DNA block | MLL CXXC-DNA binding, HTRF, biochemical | AID 624162; also: % is scaled to controls: 0 for no effect and ±100 for the full control effect; nearly all actives have a fitted effect of over 80% in size
# An asterisk follows results filed as active; u = inconclusive; x = no result given; [ ] = another dose, or the depositor's remark. Only a selection was taken, and hits are over-represented in it overall. Unless noted, calls follow the shape of the dose curve; as a rule, active = well fitted curve in the direction sought with a large enough effect; inconclusive = small, poorly fitted or top-dose-only effect, or another doubt; inactive = no such curve, though single readings can be large; an effect the other way counts as inactive or inconclusive.
SMILES,ClpP mod,Menin MLL FP TR,Menin-MLL FL inh,p53 reactivation,CXXC DNA block,others
CCCN1CCCC(c2cccc(O)c2)C1 (stereo not drawn),x,6%,3,x,-5%,
COCCOC(=O)c1c(N)n(Cc2ccccc2)c2nc3ccccc3nc12,70%,0%,-2,0%,-1%,
CCCNC(=O)c1c(N)n(CC2CCCO2)c2nc3ccccc3nc12 (stereo not drawn),18µM*,5%,5,-37%,-12%,
O=C(Nc1ccc2nc(SCC(=O)N3CCCc4ccccc43)sc2c1)c1ccccc1F,18µM*,x,x,x,x,
CC1=C(O)C(=O)C=C2C1=CC=C1[C@]2(C)CC[C@@]2(C)C3C[C@](C)(C(=O)O)CC[C@@]3(C)CC[C@@]12C (stereo partly drawn),x,35%,0,x,x,
CC(=O)N1CCC2(CC1)CC(=O)c1cc(OCC(=O)N3CCC4(CC3)OCCO4)ccc1O2,4%,11%,-3,0%,6%,
O=[N+]([O-])c1ccc(-c2ccc(C=Nc3cccc4ccccc34)o2)cc1,18µM*,u,-2,5%,-4%,
CCCCNC(=O)c1c(N)n(Cc2ccc3c(c2)OCO3)c2nc3ccccc3nc12,10µM*,36%,2,-23%,-16%,
O=C(Nc1ccc2ccccc2c1)c1nn(C23CC4CC(CC(C4)C2)C3)cc1Br,20µM*,x,x,-6%,3%,
c1cc[n+]2c(c1)-c1cccc[n+]1CC2,x,-19%,u,x,x,
O=C(O)CCn1cc(C=C2C(=O)NC(=S)NC2=O)c(-c2ccccc2)n1,x,28%,2,-3%,32µM*,MLL CXXC Fl=4µM*;MLL CXXC FP-TR=89µM*;MLL CXXC HTRF=6.1µM*
COCCN(C(=O)CCl)c1c(C)cccc1C,x,-6%,-4,x,x,
O=C1NC(=O)N(c2ccc3c(c2)OCO3)C(=O)/C1=C/c1ccc(N2CCCCC2)o1,-2%,-7%,u,-2%,u,
CC(C)OC(=O)C(O)(c1ccc(Cl)cc1)c1ccc(Cl)cc1,x,-13%,u,x,x,
CC(C)C[C@H](NC(=O)[C@H](CC(C)C)NC(=O)[C@H](Cc1ccccc1)NC(=O)[C@@H](N)Cc1ccc(O)cc1)C(=O)N[C@@H](CCCN=C(N)N)C(=O)N[C@@H](CC(N)=O)C(=O)N1CCC[C@H]1C(=O)O,x,13%,-2,x,x,
O=C(c1ccc2nc3ccc(Cl)cc3c(=O)n2c1)N1CCC2(CC1)OCCO2,14µM*,x,x,x,x,
COc1ccc(CCNC(=O)c2c(N)n(CCN3CCOCC3)c3nc4ccccc4nc23)cc1OC,-21%,4%,9,-27%,12%,
O=C(O)c1cccc2c1NC(C(=O)O)C1CC(Sc3ccccc3[N+](=O)[O-])C(Cl)C21 (stereo not drawn),-25%,22µM*,-12,0%,8%,
Nc1ncnc2c1ncn2[C@@H]1O[C@H](COP(=O)(O)OP(=O)(O)OP(=O)(O)O)[C@H]2OC3(O[C@H]21)C([N+](=O)[O-])=CC(=[N+]([O-])[O-])C=C3[N+](=O)[O-] (stereo partly drawn),x,18%,u,x,x,
CCCC/C(=N/O)c1c(C)[nH]c2ccccc12,28µM*,14%,3,-5%,2%,
Cc1cc(/C=C2\C(=O)NC(=O)N(c3ccc(Br)cc3)C2=O)c(C)n1-c1cc(C(=O)O)cc(C(=O)O)c1,-3%,21%,24,-2%,7.9µM*,MLL CXXC Fl=18µM*;MLL CXXC FP-TR=40µM*;MLL CXXC HTRF=39µM*
NC(Cc1ccc(Oc2cc(I)c(O)c(I)c2)c(I)c1)C(=O)O (stereo not drawn),x,u,6,x,-7%,
O=C1NC(=O)N(c2ccc3c(c2)OCO3)C(=O)/C1=C\c1ccc(-c2ccccc2C(=O)O)o1,x,x,23,-1%,14µM*,MLL CXXC Fl=14µM*;MLL CXXC FP-TR=45µM*;MLL CXXC HTRF=19µM*
CCOP(=O)(OCC)O/C(=C/Cl)c1ccc(Cl)cc1Cl,x,-12%,u,x,63µM*,MLL CXXC Fl=159µM*;MLL CXXC FP-TR=0%;MLL CXXC HTRF=-6%
CN(C)C1CSSSC1,x,2%,3,x,x,
SMILES,ClpP mod,Menin MLL FP TR,Menin-MLL FL inh,p53 reactivation,CXXC DNA block,others
C=CC[C@]1(O)CC[C@H]2[C@@H]3CCC4=CC(=O)CCC4=C3C=C[C@@]21C,x,-5%,-13,x,x,
CCCCCCn1c(N)c(C(=O)NCCN2CCOCC2)c2nc3ccccc3nc21,25µM*,-3%,3,-16%,13%,
CCCCn1c(N)c(C(=O)OCC2CCCO2)c2nc3ccccc3nc21 (stereo not drawn),u,u,2,0%,11%,
CN1C(=O)C(=Cc2ccc(N3CCCCC3)o2)C(=O)N(C)C1=S,-1%,25µM*,u,1%,84%,
COC(=O)C(C)Oc1cc(C)cc2oc(=O)c3c(c12)CCC3 (stereo not drawn),53%,-14%,-1,-5%,3%,
CC(=O)O[C@H]1C[C@H]2CC[C@@H]3[C@H]4C[C@@H]([N+]5(C)CCCCC5)[C@@H](OC(C)=O)[C@]4(C)CC[C@@H]3[C@@]2(C)C[C@@H]1[N+]1(C)CCCCC1,x,-3%[24.8 µM],u,x,x,
CCCCn1c(N)c(C(=O)OCCOC)c2nc3ccccc3nc21,x,x,0,-6%,0%,
c1ccc(CCN2CCCCC2)cc1,1%,x,x,x,x,
Nc1c(C(=O)NCc2ccco2)c2nc3ccccc3nc2n1Cc1ccccc1,4%,u,7,-19%,1%,
O=C(CNC(=O)OCc1ccccc1)NCC(=O)Nc1ccc(Br)cc1C(=O)c1ccccc1,25µM*,0%,-3,-5%,1%,
CCn1nc(-c2cccs2)nc2c(=O)n(C)c(=O)nc1-2,0%,u,-11,-64%,u,MLL CXXC Fl=u;MLL CXXC FP-TR=u;MLL CXXC HTRF=47%
COc1ccccc1C(=O)Nc1ccc2nc(SCC(=O)N3CCCc4ccccc43)sc2c1,10µM*,x,x,x,x,
CN1C(=O)C(=Cc2ccccc2OCc2ccc(C(=O)O)cc2)C(=O)N(C)C1=O,x,17%,-3,-1%,20µM*,MLL CXXC Fl=u;MLL CXXC FP-TR=142µM*;MLL CXXC HTRF=61µM*
COc1cccc2c1C(=O)c1c(O)c3c(c(O)c1C2=O)C[C@@](O)(C(=O)CO)C[C@@H]3O[C@H]1C[C@H](N)[C@H](OC2CCCCO2)[C@H](C)O1 (stereo partly drawn),-1%,u,u,x,63µM*,MLL CXXC Fl=36µM*;MLL CXXC FP-TR=45µM*;MLL CXXC HTRF=-33%
Nc1c(C(=O)NCc2ccco2)c2nc3ccccc3nc2n1Cc1ccc(F)cc1,28µM*,14%,8,44%,12%,
CSC[C@H](NC(=O)COc1cc2c(c3oc(=O)c(C)c(C)c13)CCC(C)(C)O2)C(=O)O,28µM*,-6%,1,-5%,u,MLL CXXC Fl=u;MLL CXXC FP-TR=u;MLL CXXC HTRF=16%
NC(Cc1cc(O)c(O)cc1O)C(=O)O (stereo not drawn),-1%,u,u,-5%,u,MLL CXXC Fl=18µM*;MLL CXXC FP-TR=u;MLL CXXC HTRF=31µM*
CC(C)CCOC(=O)c1c(N)n(CC2CCCO2)c2nc3ccccc3nc12 (stereo not drawn),28µM*,16%,1,22%,-10%,
